# Compounds with a hit are over-represented: about 1.3% of the library has one in this group of screens.
# MCL1 BIM primary: inhibitors of MCL1 binding to BIM-BH3, primary screen, biochemical, fluorescence polarization | 0.68% of 320,000 active | GST-MCL1 / FITC-Bim-BH3 fluorescence polarization | inhibition, % at 10.9 µM | Induced myeloid leukemia cell differentiation protein Mcl-1 (Homo sapiens), Q07820;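 active means inhibition above the mean inhibition of all tested compounds plus 3 SD, set per campaign, cut at about 40% in these data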;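 further: higher means more loss of mP so more displacement of Bim peptide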
# GLD-1 RNA inh: GLD-1/TGE RNA complex disruptors, primary screen, biochemical, fluorescence polarization | purified GLD-1 + fluorescein TGE RNA | Female germline-specific tumor suppressor gld-1 (Caenorhabditis elegans), Q17339 | AID 2280, 2010 | 0.44% of 320,000 active | inhibition, % at 5.96 µM;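 active means percent inhibition above a per-plate cutoff, the plate mean of test compounds plus 3 SD, cut at about 30% in these data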
# MEX-5 binding: MEX-5 zinc finger RNA-binding disruptors – biochemical, C. elegans, fluorescence polarization, MLPCN library, primary screen; Zinc finger protein mex-5 (Caenorhabditis elegans), Q9XUB2; MEX-5/FITC-TCR2 RNA binding; active compounds read low; activity score (negative = inhibition of binding), % at 10 µM; 0.38% of 300,000 active; AID 1832, 2009;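 active means inhibition past about -25% in most replicates, and total fluorescence under double the plate's negative control median, limit read from the data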
# EBV gp42 inh: Epstein-Barr virus gp42 inhibitors, primary screen, biochemical, uHTS, fluorescence polarization; Glycoprotein 42 (Epstein-Barr virus (strain AG876)), Q1HVG2; Fluorescence polarization binding assay, mP read-out; inhibition, % (tested at 21.74 µM); 0.42% of 220,000 active; in the data active means inhibition above about 50%
# Bcl-xL primary: inhibitors of human Bcl-xL, primary screen, biochemical, fluorescence polarization, HTS; AID 2129, 2009; GST-Bcl-xL / FITC-Bim BH3 peptide fluorescence polarization; inhibition, % at 10.9 µM; 0.7% of 320,000 active; Bcl-2-like protein 1 (Homo sapiens), Q07817;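 active means inhibition above the mean of all tested compounds plus 3 SD, cutoff set per campaign, cut at about 30% in these data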;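 further: inhibitors lower millipolarization by displacing the labeled peptide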
# Target sequence (Q07817 whole entry, looked up): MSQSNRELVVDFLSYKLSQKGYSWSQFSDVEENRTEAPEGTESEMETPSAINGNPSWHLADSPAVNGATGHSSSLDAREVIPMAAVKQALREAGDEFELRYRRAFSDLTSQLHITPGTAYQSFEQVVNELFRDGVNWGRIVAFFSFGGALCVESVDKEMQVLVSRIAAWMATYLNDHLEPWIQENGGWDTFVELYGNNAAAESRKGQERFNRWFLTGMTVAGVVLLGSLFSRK
# Hits are given with their value; . = inactive; / = not tested or not shown.
SMILES,MCL1 BIM primary,GLD-1 RNA inh,MEX-5 binding,EBV gp42 inh,Bcl-xL primary
O=C1NC(=O)C2=Cc3ccc(O)cc3OC2(O)N1 (centres undefined),/,/,/,89.9,/
c1ccc2c(c1)[nH]c1cnccc12,.,.,.,.,.
O=C1NC(=O)C(=Cc2cc3c(cc2[N+](=O)[O-])OCO3)C(=O)N1,.,.,.,.,32.5
C[C@]12CCC3C(CC[C@H]4C[C@@H](O)CC[C@]34C)C1C/C(=N/O)[C@@H]2O (some centres undefined),/,.,/,/,/
N#CC(C#N)=Cc1ccc(-c2ccccc2)o1,.,.,-42.7,.,.
Cc1cccc(N2C(=O)NC(=O)/C(=C\c3cc(C)n(-c4sc5c(c4C#N)CCCC5)c3C)C2=O)c1C,.,.,.,.,.
CN1C(=O)C(=Cc2sc(=O)n(-c3ccccc3)c2N2CCCCC2)C(=O)N(C)C1=O,/,/,-46.4,.,/
Cc1cccc(N2C(=O)NC(=O)/C(=C/c3cc4c(cc3[N+](=O)[O-])OCO4)C2=O)c1,118.7,76.8,-68.7,83.2,118.4
CNC(=O)Oc1ccc(-c2cn3cc(Cl)ccc3n2)cc1,.,.,.,.,.
O=C1/C(=C/c2ccccc2)C[C@@]2(O)[C@H]3Cc4ccc(O)c5c4[C@@]2(CCN3CC2CC2)C1O5 (some centres undefined),/,.,/,/,/
COC(=O)C1=C(c2ccc(F)cc2OCc2ccccc2)C[C@@H]2CC[C@H]1N2C(=O)NCc1ccc2c(c1)OCO2,.,.,/,/,.
COCCNC(=O)c1c(N)n(Cc2ccco2)c2nc3ccccc3nc12,.,.,.,.,.
CN(C)C(Cc1ccc(C#N)cc1)C(=O)c1ccccc1 (centres undefined),.,.,.,.,.
CCOC(=O)c1c(-n2c(C)cc(C=C3C(=O)NC(=O)NC3=O)c2C)sc2c1CCCC2,.,.,-45.4,.,.
CC(C)(C)OC(=O)c1c(N)n(Cc2ccco2)c2nc3ccccc3nc12,40.8,48.1,.,.,53.5
CCOP(=O)(OCC)C(O)c1ccc(OC)c(OC)c1 (centres undefined),48.8,.,.,.,33.6
CC(=O)N1N=C(c2c(O)n(C)c(=O)n(C)c2=O)CC1c1ccccc1 (centres undefined),.,.,.,.,.
C[C@]12CCC3C(CC[C@H]4C[C@H](O)CC[C@]34C)C1[C@@H](O)C[C@@H]2O (some centres undefined),/,.,/,/,/
c1ccc(-c2[nH]c(-c3ccccc3)[n+](CC3CO3)c2-c2ccccc2)cc1 (centres undefined),.,.,.,56.8,.
O=C(COc1ccc(Br)cc1)N1CCN(Cc2ccc3c(c2)OCO3)CC1,.,.,.,/,.
O=C(N/N=C/c1c(O)n(Cc2ccco2)c(=O)[nH]c1=O)c1ccccc1O,.,.,-26.8,.,.
C=C1C(O)[C@@H]2O[C@]3(CC[C@H](/C=C/C(C)[C@@H]4CC(C)=CC5(O[C@H](C[C@@](C)(O)C(=O)O)CCC5O)O4)O3)CC[C@H]2O[C@@H]1C(O)CC(C)[C@H]1OC2(CCCCO2)CCC1C (some centres undefined),/,.,/,/,/
Cc1c2ccncc2c(C)c2c1[nH]c1ccccc12,88.2,.,.,112.6,66.2
CN(C)c1ccc(C=C2C(=O)NC(=O)NC2=O)cc1[N+](=O)[O-],.,.,.,.,.
O=[N+]([O-])c1cc(-c2ccc([As](=O)(O)O)cc2)ccc1[As](=O)(O)O,/,/,-46.3,.,/
SMILES,MCL1 BIM primary,GLD-1 RNA inh,MEX-5 binding,EBV gp42 inh,Bcl-xL primary
CN1C(=O)C(Cc2c[nH]c3ccccc23)C(=O)N(C)C1=O,/,/,/,104.5,/
CCCN1CCc2cc(O)cc3c2[C@H]1Cc1ccc(O)c(O)c1-3,.,.,-82.5,/,32.2
CN(C)C(=O)Oc1ccc2nnc3ccnn3c2c1,.,.,.,/,30.6
N#CC(C#N)=Cc1ccc(O)c(O)c1,.,.,/,/,.
O=[N+]([O-])c1cc([As](=O)(O)c2ccc(O)c([N+](=O)[O-])c2)ccc1O,.,.,.,.,.
CCCC(=O)NC(Oc1ccc(C(C)=O)cc1)C(Cl)(Cl)Cl (centres undefined),.,.,.,62.9,.
